# Calb FLC: affects C. albicans growth with fluconazole. growth inhibition, % (test concentration not listed). C. albicans CaCi-2 (fluconazole-resistant clinical isolate) + fluconazole, Alamar Blue growth, 48 h. AID 1979. 300,000 tested, 0.57% active;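 active = growth inhibition above about 58% in most replicates, limit read from the data, passing the limit was not always enough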;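 also: all wells also contain fluconazole at 8 µg/ml as a sub-toxic cotreatment; 0% = median of DMSO wells and 100% = median of geldanamycin control wells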
# Jurkat NFkB inh: inhibitors of the PMA/ionomycin-induced NF-kB reporter in Jurkat cells; PMA/ionomycin-induced NF-kB luciferase reporter, luminescence; inhibition, % at 4 µM; AID 435003; 330,000 tested, 0.53% active; in the data active = inhibition above about 50%
# Beta cell apopt: beta cell apoptosis inhibition. INS-1E cytokine-induced death, ATP luminescence, 48 h; percent of positive-control rescue, neutral wells zero. protection from apoptosis, % (no concentration beside the values). 300,000 tested, 0.8% active;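 active = Every replicate reaches about 75%, or at least half do and their mean reaches it too, limit read from the data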;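 also: 0% = cytokine-treated negative control wells and 100% = positive control rescue; higher means more ATP so stronger rescue from cytokine killing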
# Shn3 inh set2: inhibitors of Schnurri-3 3'UTR reporter in osteoblasts. Clone20 osteoblast Shn3 3'UTR firefly luciferase, 24 h. inhibition, % at 12.5 µM. 360,000 tested, 0.52% active;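 active = mean inhibition of at least 75% with every replicate also reaching 75%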;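 also: 0% = median of neutral control wells and 100% = pilot-screen positive control compound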
# 697 NFkB inh: inhibitors of the PMA/ionomycin-induced NF-kB reporter in 697 B cells. 697 B-cell NF-kB luciferase reporter, 16 h. inhibition, % at 4 µM. 330,000 tested, 0.33% active; in the data active = inhibition above about 35%
# 697 NFkB conf: inhibitors of the PMA/ionomycin-induced NF-kB reporter in 697 B cells, retest. inhibition, % at 4 µM. shares compounds with 697 NFkB inh. 2,000 tested, 35% active. AID 449746. 697 B-cell NF-kB luciferase, 16 h; in the data active = inhibition mostly above about 28%, no sharp cut-off; inactive = mostly below about 22%
# * marks the source's active call; other numbers are inactive results; i = inactive; . = no result given. Shown are actives, neighbours in structure and some others; about 2% of the full set was active somewhere.
SMILES,Calb FLC,Jurkat NFkB inh,Beta cell apopt,Shn3 inh set2,697 NFkB inh,697 NFkB conf
CSc1ccc(/C=N/Nc2ccc(Cl)c(C(=O)O)c2)cc1,-3,-114,-16,-28,-370,-26
CC(C)(C)C(=O)Nc1ccc(C(=O)NCc2cccnc2)cc1,1,1,2,-16,-1,.
C#CCSc1nc(-c2cccs2)ccc1C#N,3,21,4,-9,23,.
COCCN1C(=O)/C(=C/c2ccc(Oc3ccc([N+](=O)[O-])cn3)c(OC)c2)SC1=Nc1ccccc1,-32,30,6,-22,50*,24
C=CCNC(=O)c1ccc(-c2nc3ccccc3nc2-c2ccccc2)cc1,-4,7,.,-5,11,.
O=C1N/C(=N\N=C\c2ccc3ncccc3c2)SC1Cc1ccc(SC(F)F)cc1 (stereo unspecified),6,-16,8,-52,-39,.
Cc1ccc(NS(=O)(=O)c2cccc3cccnc23)cc1Cl,-8,-4,3,5,-7,.
O=c1c(-c2ccc(F)cc2)coc2cc(O)ccc12,-21,-50,3,-85,-267,-142
Cc1cc(Nc2ccccc2N2CCOCC2)n2ncnc2n1,-10,4,2,-3,35*,25
O=C(NC1CCCN(CCc2ccccc2)C1)C1CCCC1 (stereo unspecified),3,6,.,5,7,.
Cc1ccc(-c2nnc(Nc3ccccc3)o2)cc1,-5,-59,9,21,-303,-366
CCOc1ccc(N=C(NN)c2ccc3ccccc3n2)cc1,-2,13,10,33,-252,-43
Cc1nc2c(ccc3nc(NC(=O)c4ccc5c(c4)OCCO5)sc32)s1,23,-116,.,-49,-255,-223
Cc1ccccc1-c1cc2nc(NCCN3CCNC3=O)n(C)c(=O)c2s1,.,.,.,-27,.,.
COc1ccccc1-c1sc2cc3c(cc2c1-c1ccc(OCCN2CCCCC2)cc1)OCO3,.,1,36,-13,-22,.
C#CCOCCOCCOCCNc1nc(N2CCN(C(=O)[C@H](CCC(=O)O)n3cc([C@@H](N)CCCCN)nn3)CC2)nc(N2CCN(C(=O)[C@H](CCCCN)n3cc([C@@H](N)CC(N)=O)nn3)CC2)n1,.,19,-7,-5,18,.
CNc1nc(N)c([N+](=O)[O-])c(Nc2cccc(Cl)c2)n1,18,3,-4,7,-23,.
CC(C)=C(NC(=O)c1ccccc1)C(=O)NC(Cc1ccccc1)C(=O)O (stereo unspecified),-5,-9,10,0,-1,.
Cc1nn(C(C)(C)C)c(C)c1/C=N/OC(=O)Nc1ccc(Cl)c(Cl)c1,-16,11,0,.,52*,69*
Cn1c(=O)n(C)c2cc(/C=C3/NC(=O)N(Cc4ccccc4)C3=O)ccc21,-6,11,-21,14,47*,27*
S=c1[nH]nc(-c2ccccc2)n1/N=C/c1ccc(-c2ccccc2Cl)o1,28,-12,7,13,i,-263
CCOC(=O)c1sc(NC(=O)Nc2ccccc2F)nc1C,60,-140,6,29,-443,-439
COCCNC(=O)C1Cc2c(-c3cccc(NC(C)=O)c3)ccnc2O1 (stereo unspecified),.,.,.,-5,.,.
CCn1c(=O)cc(OCC(=O)Nc2ccc(OC)c(OC)c2)c2ccccc21,-4,7,-7,-15,36*,37*
CC(=O)Nc1ccc(OCC(=O)Nc2ccc(Cl)c(S(=O)(=O)N3CCOCC3)c2)cc1,.,28,3,83,-4,.
SMILES,Calb FLC,Jurkat NFkB inh,Beta cell apopt,Shn3 inh set2,697 NFkB inh,697 NFkB conf
CNC(=O)c1ccc(S(=O)(=O)c2ccc(Cl)cc2)c(NC(C)=O)c1,-3,1,.,-11,7,.
Cc1c(C(=O)N(C)Cc2ccccc2)oc2ccc(S(=O)(=O)N3CCCC3)cc12,19,8,-1,14,-4,.
COc1ccc(-c2nsc(SCC(=O)Nc3cc(C)on3)n2)cc1,-1,-34,-4,4,43*,30*
CSc1nc(S(C)(=O)=O)nc2[nH]c(=O)[nH]c12,.,.,.,-6,.,.
N#C/C(=C\c1ccc(OC(=O)c2ccc(Cl)s2)cc1)c1nc2ccccc2[nH]1,2,-46,-4,-52,-21,.
O=C(CNC(=O)C1CC1)Nc1ccc(F)c(F)c1F,.,-3,9,-3,17,.
CC(=O)c1cn(CCOc2cc(C)ccc2C)c2ccccc12,2,48,89*,90*,65*,83*
COc1ccc(C(=O)Nc2ccc(NC(=O)CSc3nnc(-c4ccncc4)n3C)cc2)cc1,1,-12,3,-11,38*,3
Cc1ccc(C)c(NC(=S)Nc2ccc(S(=O)(=O)Nc3ncccn3)cc2)c1,-2,7,0,5,18,.

# Source: PubChem BioAssay
